According to PubChem BioAssay AID720595 (Broad Institute, 2013):
Potency and affinity values are given separately. Values without a mark were called inactive. The source made the active and inactive calls.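 The calls were made as follows: active = every repeat test gives a fitted half-maximal cytotoxic concentration no higher than twice the top valid dose; inconclusive = repeats disagree, or a flat partial loss or poor fit; inactive = the rest, including signal rising instead.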

Test: HEK293T cell cytotoxicity, dose response, cytotoxicity control, CellTiter-Glo luminescence, dry powder, set 2 (AID 720595)
Conditions: HEK293T viability, ATP luminescence, 72 h; series mostly up to 26 µM; activity change, negative = cytotoxicity: at the top concentration

Row | Structure (SMILES) | activity change, negative = cytotoxicity | outcome
1 | O=C(CSc1ccc(-c2ccccn2)nn1)N1CCCC1 | 6.61% | 
2 | FC(F)(F)c1cc(-c2nn[nH]n2)cc(C(F)(F)F)c1 | 16.9% | 
3 | CC1CCN(S(=O)(=O)c2ccc(C(=O)Nc3nnc(-c4cccs4)o3)cc2)CC1 | -32.3% | 
4 | CC1CCN(S(=O)(=O)c2ccc(C(=O)Nc3nnc(-c4ccccn4)o3)cc2)CC1 | 0.61% | 
5 | c1ccc(-c2nc(-c3ccncc3)n[nH]2)nc1 |  | inactive
6 | COC(=O)c1ccc(NC(=O)CSc2ccc(-c3ccccn3)nn2)cc1 | -7.07% | 
